# ± gives the standard deviation of the averaged measurements. Of roughly 6,200 targets only a part is listed; those with the largest changes were picked by preference.
# What was measured:
# Experiment in all cases: NP40-soluble protein abundance relative to vehicle (solubility fold change) (ratio); higher = more soluble protein in presence of AMP-PNP
# A0A0A0MSG2|J3KNW4|Q14192 = target: T1, A0A0A0MSG2|J3KNW4|Q14192 (UniProt Q14192)
# T1 sequence (whole entry): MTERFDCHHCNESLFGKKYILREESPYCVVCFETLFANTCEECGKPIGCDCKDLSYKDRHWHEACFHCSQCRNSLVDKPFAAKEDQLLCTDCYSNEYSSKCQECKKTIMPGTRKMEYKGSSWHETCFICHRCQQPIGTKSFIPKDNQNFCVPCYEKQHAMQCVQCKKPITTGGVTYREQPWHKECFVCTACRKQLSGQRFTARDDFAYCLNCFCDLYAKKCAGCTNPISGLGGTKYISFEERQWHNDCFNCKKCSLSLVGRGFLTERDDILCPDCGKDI
# Method in brief: (§1)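 Across three independent experiments, values are fold changes against the detergent-processed vehicle for each replicate, based on vsn-normalised intensities. The samples were Jurkat crude lysate treated with eight concentrations (0.1 to 10 mM) for 10 min at room temperature and then 3 min at 37 °C. Lysate was solubilised with 0.8% NP40 and benzonase, ultracentrifuged, and the supernatant analysed by TMT-labelled LC-MS/MS.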
# A0A0U1RRH6|O94880 = target: T2, A0A0U1RRH6|O94880 (UniProt O94880)
# T2 sequence (whole entry): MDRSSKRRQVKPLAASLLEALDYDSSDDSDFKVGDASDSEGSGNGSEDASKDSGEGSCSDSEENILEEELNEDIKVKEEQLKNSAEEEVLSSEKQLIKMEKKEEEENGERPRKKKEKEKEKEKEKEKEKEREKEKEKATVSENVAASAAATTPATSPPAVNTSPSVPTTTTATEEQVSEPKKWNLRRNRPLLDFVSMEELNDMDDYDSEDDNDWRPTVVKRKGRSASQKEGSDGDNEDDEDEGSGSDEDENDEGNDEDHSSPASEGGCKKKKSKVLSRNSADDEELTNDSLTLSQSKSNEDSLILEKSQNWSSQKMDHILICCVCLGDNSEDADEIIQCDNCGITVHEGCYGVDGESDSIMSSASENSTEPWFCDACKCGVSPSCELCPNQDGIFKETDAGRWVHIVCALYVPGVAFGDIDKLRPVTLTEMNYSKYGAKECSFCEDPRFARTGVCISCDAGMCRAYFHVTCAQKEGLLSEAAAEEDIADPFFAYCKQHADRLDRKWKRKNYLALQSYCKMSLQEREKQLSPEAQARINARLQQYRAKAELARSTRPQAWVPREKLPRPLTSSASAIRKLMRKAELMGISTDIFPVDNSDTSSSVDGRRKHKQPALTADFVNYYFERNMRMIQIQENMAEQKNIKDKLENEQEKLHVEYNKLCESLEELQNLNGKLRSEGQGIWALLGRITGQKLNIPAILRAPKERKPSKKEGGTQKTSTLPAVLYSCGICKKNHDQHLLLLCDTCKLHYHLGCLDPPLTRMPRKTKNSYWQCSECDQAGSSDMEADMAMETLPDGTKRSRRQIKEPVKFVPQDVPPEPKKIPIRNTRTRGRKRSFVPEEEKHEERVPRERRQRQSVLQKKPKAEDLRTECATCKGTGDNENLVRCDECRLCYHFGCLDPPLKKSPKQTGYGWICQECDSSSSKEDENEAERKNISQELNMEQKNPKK
# Method in brief: as §1
# ACOX3 = target: T3, ACOX3 (UniProt O15254)
# T3 sequence (whole entry): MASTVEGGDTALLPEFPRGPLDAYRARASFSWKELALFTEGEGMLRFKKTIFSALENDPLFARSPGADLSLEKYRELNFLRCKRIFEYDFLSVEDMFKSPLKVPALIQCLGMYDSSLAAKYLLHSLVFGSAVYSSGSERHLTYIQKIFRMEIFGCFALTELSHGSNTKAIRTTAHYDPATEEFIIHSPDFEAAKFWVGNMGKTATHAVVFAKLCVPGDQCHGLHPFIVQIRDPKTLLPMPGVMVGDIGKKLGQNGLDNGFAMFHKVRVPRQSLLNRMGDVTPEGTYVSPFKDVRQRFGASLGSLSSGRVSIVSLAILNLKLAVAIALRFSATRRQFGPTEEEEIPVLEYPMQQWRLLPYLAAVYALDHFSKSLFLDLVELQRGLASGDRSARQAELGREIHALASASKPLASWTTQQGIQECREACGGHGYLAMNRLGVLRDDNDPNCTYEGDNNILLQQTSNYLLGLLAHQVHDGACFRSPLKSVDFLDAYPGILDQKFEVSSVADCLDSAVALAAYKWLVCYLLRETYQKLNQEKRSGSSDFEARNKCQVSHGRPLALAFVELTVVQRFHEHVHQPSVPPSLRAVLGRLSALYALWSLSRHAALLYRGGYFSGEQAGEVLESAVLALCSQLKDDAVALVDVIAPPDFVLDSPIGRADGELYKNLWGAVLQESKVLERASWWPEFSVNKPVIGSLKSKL
# Method in brief: as §1
# C9JI46|Q8N3X6|Q8N3X6-3 = target: T4, C9JI46|Q8N3X6|Q8N3X6-3 (UniProt Q8N3X6)
# T4 sequence (whole entry): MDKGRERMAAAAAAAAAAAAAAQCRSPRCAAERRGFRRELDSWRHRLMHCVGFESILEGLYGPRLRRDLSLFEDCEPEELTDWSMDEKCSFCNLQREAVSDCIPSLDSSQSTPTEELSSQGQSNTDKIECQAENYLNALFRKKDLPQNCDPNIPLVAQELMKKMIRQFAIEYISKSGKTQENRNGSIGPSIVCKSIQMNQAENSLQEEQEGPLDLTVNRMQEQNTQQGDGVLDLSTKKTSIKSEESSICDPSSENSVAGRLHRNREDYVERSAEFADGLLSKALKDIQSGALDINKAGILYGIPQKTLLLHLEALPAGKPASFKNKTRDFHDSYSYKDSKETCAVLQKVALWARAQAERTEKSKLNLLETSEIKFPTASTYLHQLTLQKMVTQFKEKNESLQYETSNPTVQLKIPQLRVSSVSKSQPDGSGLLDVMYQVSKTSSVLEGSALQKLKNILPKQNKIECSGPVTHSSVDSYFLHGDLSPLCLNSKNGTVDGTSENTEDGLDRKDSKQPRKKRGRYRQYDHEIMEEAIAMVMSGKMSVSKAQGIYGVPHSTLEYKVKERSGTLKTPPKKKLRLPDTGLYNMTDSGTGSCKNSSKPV
# Method in brief: as §1
smiles,measurement,setting,value
Nc1ncnc2c1ncn2[C@@H]1O[C@H](COP(=O)(O)OP(=O)(O)NP(=O)(O)O)[C@@H](O)[C@H]1O [adenylyl imidodiphosphate],NP40-soluble protein abundance,A0A0A0MSG2|J3KNW4|Q14192; concentration: 1mM,0.991 ± 0.05
same,NP40-soluble protein abundance,A0A0A0MSG2|J3KNW4|Q14192; concentration: 2mM,0.988 ± 0.09
same,NP40-soluble protein abundance,A0A0A0MSG2|J3KNW4|Q14192; concentration: 4mM,1.02 ± 0.048
same,NP40-soluble protein abundance,A0A0A0MSG2|J3KNW4|Q14192; concentration: 6mM,0.966 ± 0.036
same,NP40-soluble protein abundance,A0A0A0MSG2|J3KNW4|Q14192; concentration: 8mM,0.979 ± 0.083
same,NP40-soluble protein abundance,A0A0A0MSG2|J3KNW4|Q14192; concentration: 10mM,0.947 ± 0.035
same,NP40-soluble protein abundance,A0A0U1RRH6|O94880; concentration: 1mM,1.02 ± 0.036
same,NP40-soluble protein abundance,A0A0U1RRH6|O94880; concentration: 2mM,1.07 ± 0.03
same,NP40-soluble protein abundance,A0A0U1RRH6|O94880; concentration: 4mM,1.14 ± 0.025
same,NP40-soluble protein abundance,A0A0U1RRH6|O94880; concentration: 6mM,1.21 ± 0.017
same,NP40-soluble protein abundance,A0A0U1RRH6|O94880; concentration: 8mM,1.27 ± 0.035
same,NP40-soluble protein abundance,A0A0U1RRH6|O94880; concentration: 10mM,1.36 ± 0.092
same,NP40-soluble protein abundance,ACOX3; concentration: 1mM,0.977 ± 0.053
same,NP40-soluble protein abundance,ACOX3; concentration: 2mM,0.928 ± 0.076
same,NP40-soluble protein abundance,ACOX3; concentration: 4mM,0.967 ± 0.031
same,NP40-soluble protein abundance,ACOX3; concentration: 6mM,0.957 ± 0.057
same,NP40-soluble protein abundance,ACOX3; concentration: 8mM,0.972 ± 0.07
same,NP40-soluble protein abundance,ACOX3; concentration: 10mM,0.918 ± 0.089
same,NP40-soluble protein abundance,C9JI46|Q8N3X6|Q8N3X6-3; concentration: 1mM,0.985 ± 0.021
same,NP40-soluble protein abundance,C9JI46|Q8N3X6|Q8N3X6-3; concentration: 2mM,1.024 ± 0.0091
same,NP40-soluble protein abundance,C9JI46|Q8N3X6|Q8N3X6-3; concentration: 4mM,1.01 ± 0.058
same,NP40-soluble protein abundance,C9JI46|Q8N3X6|Q8N3X6-3; concentration: 6mM,0.992 ± 0.017
same,NP40-soluble protein abundance,C9JI46|Q8N3X6|Q8N3X6-3; concentration: 8mM,0.952 ± 0.014
same,NP40-soluble protein abundance,C9JI46|Q8N3X6|Q8N3X6-3; concentration: 10mM,1 ± 0.039
